The record followed here is PubChem BioAssay AID588473 (Sanford-Burnham Center for Chemical Genomics, 2011).

Screen size: about 350,000 compounds; about 1,600 (0.46%) were called active.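 How the source made its calls: active means activation of at least 50%, plus an integration ratio under a set limit after plate pattern correction; inactive means the rest.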 Only a selection was taken, and actives are over-represented in it overall.

In the assay the test system is CRF-binding protein / CRF receptor 2 complex (human). Kind of assay: activators of CRF-R2 with CRF-BP – cell-based, HEK293, calcium dye fluorescence, uHTS, primary screen (AID 588473).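 Further: plate controls were neutral control wells without compound for no effect and CRF at EC100 for full effect.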 To be noted: calcium dye fluorescence (FLIPR), at 13.2 µM, active compounds read high, percent of saturating CRF peptide response.
Turning to `COC(=O)C(C)Oc1ccc2c(-c3cccc([N+](=O)[O-])c3)cc(=O)oc2c1` (centres undefined), the activation is -3.43% (inactive). On to `O=S(=O)(Nc1ccc(-c2ccc(N3CCOCC3)nn2)cc1)c1cc(Cl)ccc1Cl`, for which the activation is 0.21% (inactive).

As to `CCC(=O)Nc1cc(C(F)(F)F)ccc1N1CCCC1`, the activation was -0.05% (inactive). As for `Cc1nn(C)cc1/C=C1\CCC/C(=C\c2cn(C)nc2C)C1=O`, the activation was 0.2% (inactive). With `O=C(NCCc1ccccc1Cl)C1CCC(=O)N(CCCc2ccccc2)C1` (centres undefined), the activation was -1.43% (inactive). For `COc1cc([N+](=O)[O-])cc([N+](=O)[O-])c1NC(=O)N1CCOCC1`, the activation was -0.3% (inactive). In the case of `CCOCCc1c(O)nc(SCC(=O)NCc2ccco2)[nH]c1=O`, the activation was 0.28% (inactive). Consider `Cc1cc2c(cc1C)[n+](C)cn2CC(O)COCC1CC=CCC1` (centres undefined), for which the activation is 0.16% (inactive). On to `CN(C)S(=O)(=O)c1ccc(C(=O)NCC2(N3CCOCC3)CCCCC2)cc1`, for which the activation was 0.88% (inactive). As to `Cc1ccc(-n2c(C)cc(C(=O)CN3C(=O)C(=O)N(C4CCCC4)C3=O)c2C)cc1`, the activation is 161% (active). Turning to `O=C(Nc1ccc2ccccc2c1)/C(=C\c1ccc2c(c1)OCO2)NC(=O)c1ccco1`, the activation was 1.15% (inactive). `O=S(=O)(N/N=C\c1cccn1-c1ccccc1)c1ccc2ccccc2c1`: the activation is -1.5% (inactive). `CCc1ccc(NC(=O)CN2C(=O)COc3ccc(S(=O)(=O)N4CCCC4)cc32)cc1`: the activation is -5.92% (inactive).

For the compound `NS(=O)(=O)c1ccc(NC(=O)COC(=O)C2(c3ccc(F)cc3)CCCC2)cc1`, the activation is -2.26% (inactive). As for `CC(C(=O)N1CCN(c2ccccc2F)CC1)c1ccc([N+](=O)[O-])cc1` (centres undefined), the activation is -0.08% (inactive). As for `CCc1ccc(CN(C)C(=O)CCc2nnc(-c3ccc(-c4ccccc4)cc3)o2)nc1`, the activation is -0.63% (inactive).

In the case of `COc1ccc(-c2[nH]ncc2CN(C)Cc2cc(C)[nH]n2)c(F)c1`, the activation is -4.41% (inactive). Take `COc1cccc(/C=C2\SC(=S)N(CCCC(=O)N3CCOCC3)C2=O)c1`: the activation is 2.11% (inactive). Turning to `CC1=C(C(=O)OC2CCCCC2)C(c2cccnc2)n2ncnc2N1` (centres undefined), the activation was -0.1% (inactive). As for `O=C(OCCN=C1NS(=O)(=O)c2ccccc21)c1cccc([N+](=O)[O-])c1`, the activation was -1.89% (inactive).

For `O=C(CN1CCN(C2CCS(=O)(=O)C2)CC1)N1N=C(c2ccc(Cl)cc2)CC1c1ccco1` (centres undefined), the activation was 0.41% (inactive). As for `C#CCN(N(C)c1ncc(C(F)(F)F)cc1Cl)S(=O)(=O)c1ccc2ccccc2c1`, the figure is 64.8% (active). For the compound `Cc1cccn2c(=O)c3cc(C#N)c(=O)n(CCCN4CCOCC4)c3nc12`, the activation was 2.16% (inactive).

In the case of `Cc1ccc2c(c1)nnc1nnc(SCC(=O)O)n12`, the activation was 187% (active). Regarding `CC1CC1C(=O)OCC(=O)Nc1cccc(F)c1` (centres undefined), the activation was 1.09% (inactive).

`CC(C)[C@H](NC(=O)N1c2ccccc2NC(=O)[C@@H]1C(C)C)C(=O)N[C@H](C(=O)O)c1ccccc1`: the activation was 0.51% (inactive). As for `O=C(CSc1nnc(-c2ccc([N+](=O)[O-])cc2)o1)Nc1ccccn1`, the figure is -0.44% (inactive); as for `CCOc1ccc(C2=CC(c3ccccc3)n3ncnc3N2)cc1` (centres undefined), 53.1% (active); as for `Cc1cc(NS(=O)(=O)c2ccc(NC(=O)C(C)Oc3cccc(C)c3C)cc2)nc(C)n1` (centres undefined), -1.14% (inactive).

Consider `COc1ccc(C(=O)NNC(=S)NC(=O)c2ccccc2)cc1`, for which the activation was 123% (active). For `CC(=O)NC(=S)NNC(=O)c1ccc(Br)cc1`, the activation was -4.92% (inactive).

In the case of `CC1Sc2ccc(S(=O)(=O)CCC(=O)NCc3ccccc3Cl)cc2NC1=O` (centres undefined), the activation is -3.65% (inactive). Turning to `CC1(C)N=C(c2ccccn2)C(C)(C)N1O`, the activation is 2.11% (inactive). Turning to `COC(=O)C1(O)CC(C(C)C)=NN1C(=O)c1ccc(Cl)cc1` (centres undefined), the activation was 0.23% (inactive). `CCCN(CCC)c1ccc(C(O)c2nnc(-c3ccccc3)o2)cc1` (centres undefined): the activation was -0.49% (inactive).

For the compound `COc1ccccc1C(=O)NCCC(=O)NC(C)CCc1ccccc1` (centres undefined), the activation is 0.39% (inactive). As to `CCSc1nc2c(c(=O)[nH]1)C(c1cccnc1)C(C(=O)OC(C)C)=C(C)N2` (centres undefined), the activation is -11.6% (inactive). Turning to `CC(Oc1ccc2ccccc2c1)C(=O)NNC(=S)NC(=O)c1ccco1` (centres undefined), the activation was 58.2% (active).

In the case of `N#C/C(=C/c1ccc(N2CCOCC2)o1)C(=O)N1CCOCC1`, the activation was 67.4% (active).

Regarding `Cc1ccc(S(=O)(=O)Nc2nc(CN3CCOCC3)nc3sc(C)c(C)c23)cc1`, the activation is 3.71% (inactive). Turning to `O=[N+]([O-])c1cc(Br)c(O)c(/C=N/Nc2nc3ccccc3s2)c1`, the activation is 82.8% (active). Take `CSc1nsc(SCC(=O)Nc2cc(C(=O)O)ccc2C)n1`: the activation is -1.07% (inactive). Consider `Cc1cccc(CC2(O)C(=O)Nc3ccccc32)n1` (centres undefined), for which the activation was -0.62% (inactive).

`Nc1c(C(=O)c2cccs2)sc2nsc(SCCN3CCCCC3)c12`: the activation is 147% (active).

In the case of `N#Cc1c(-c2ccc(F)cc2)cc(C2CC2)nc1SCC(=O)c1cccs1`, the activation is 76.4% (active). With `CC(C)(C)SCCNC(=O)c1cccc([N+](=O)[O-])c1`, the activation is -0.01% (inactive). For the compound `CC(C)(C)C1CCc2c(sc3nc(SCC(N)=O)nc(N)c23)C1` (centres undefined), the activation was 0.65% (inactive). Regarding `OCCCNC(c1ccccc1)c1ccc(O)cc1` (centres undefined), the activation was -1.4% (inactive).

For `COc1cccc(C=CC(=O)C=CC=Cc2ccccc2)c1`, the activation was 3.04% (inactive). Consider `COc1ccc(-c2c(-c3cc(OC)cc(OC)c3)n(C)c3ccc(-c4ccn[nH]4)cc23)cc1`, for which the activation is 2.7% (inactive).

Turning to `Cc1cnc(C(=O)Oc2cccc(Cl)c2Cl)cn1`, the activation was -0.24% (inactive). For `Cc1cccn2c(=O)c3cc(C(=O)NCCN4CCOCC4)c(=N)n(Cc4cccnc4)c3nc12` the value was -0.12% (inactive); for `O=C(CCN1C(=O)c2ccccc2C1=O)Nc1cccc(F)c1`, -0.06% (inactive); for `CCC(C(=O)Nc1ccc(C(C)C)cc1)c1ccccc1` (centres undefined), 84.3% (active).

Take `COc1ccc(C)cc1NC(=O)CSc1nnc(CC(=O)Nc2ccccc2F)n1C`: the activation was 3.27% (inactive).

Turning to `Cn1c2c(c(=O)n(C)c1=O)CN(Cc1ccco1)CN2`, the activation was 2.8% (inactive). As to `COCCCNC(=O)C1CC(=O)N(CCc2ccccc2)C1` (centres undefined), the activation is -1.35% (inactive).

As to `O=C(O)c1cc([N+](=O)[O-])c(Nc2cccc3ccccc23)c([N+](=O)[O-])c1`, the activation was -0.94% (inactive). As for `Cc1ccc(C(=O)COC(=O)CCCC(=O)NC2CCCCC2)cc1[N+](=O)[O-]`, the figure is 1.32% (inactive); as for `COc1ccc(NC(=O)N(C)C[C@H]2Oc3ncc(C#C[C@@H](C)O)cc3C(=O)N([C@H](C)CO)C[C@H]2C)cc1`, 5.65% (inactive); as for `COc1ccccc1N(CC(=O)N1CCCCC1)S(=O)(=O)c1ccccc1`, 59.4% (active). Turning to `Cc1cccc(N(C)C(=O)CN2C(=O)COc3ccc(S(=O)(=O)N4CCCCCC4)cc32)c1`, the activation was 21.6% (inactive). As for `O=C(O)C(c1ccccc1)N1C(=O)/C(=C\c2ccc(-c3cccc(Cl)c3)o2)SC1=S` (centres undefined), the activation was 53.1% (active).

As to `CC1CC(NC(=O)/C(C#N)=C/c2ccc[nH]2)CC(C)(C)C1` (centres undefined), the activation is 2.1% (inactive).

On to `CC(=O)Nc1ccc(OC(=O)COc2ccc(Br)cc2)cc1`, for which the activation was 0.61% (inactive). As to `CN(Cc1ccccc1Cl)C(=O)C1CCC(=O)N(CCc2cccc(F)c2)C1` (centres undefined), the activation is 0.61% (inactive). As for `Cc1nn(C)cc1N1C(=O)c2cccc3c(N)ccc(c23)C1=O`, the activation is 200% (active). As for `CN(NS(=O)(=O)c1cccs1)c1ncc(C(F)(F)F)cc1Cl`, the activation is -0.09% (inactive). For `C[C@@H]1NS(=O)(=O)c2cc(Cl)ccc2O[C@@H]1c1ccccc1`, the activation is -1.15% (inactive).

With `COc1ccc2c(c1)SC(C)CC2=O` (centres undefined), the activation was -0.7% (inactive). Consider `CCOc1cc(C=NNC(=O)CCCC(=O)NN=Cc2ccc(O)c(OCC)c2)ccc1O`, for which the activation was -2.14% (inactive). Take `Cc1noc(C)c1S(=O)(=O)N(C)Cc1ccccc1`: the activation is -2.84% (inactive).

For the compound `COc1ccc(N(CC(=O)Nc2ccc(F)c(F)c2)S(=O)(=O)c2c(C)[nH]c(=O)[nH]c2=O)cc1`, the activation was -1.2% (inactive). As for `Cc1ccc2oc(=O)ccc2c1`, the figure is -1.36% (inactive); as for `O=C(/C=C/c1ccc(N2CCOCC2)cc1)c1ccccc1`, 89.1% (active); as for `CC1(C)C2CCC13CS(=O)(=O)NC3C2` (centres undefined), -2.27% (inactive). As for `Nc1cc(=O)n(Cc2ccccc2)c(=O)n1Cc1ccccc1`, the activation was -0.25% (inactive).

`CCOc1ccc2nc(N3CCCN(C(=O)Nc4ccccc4C)CC3)c(C#N)cc2c1`: the activation is 53.4% (active).

On to `COc1cc(NC(=O)c2ccccc2NS(=O)(=O)c2ccc(Cl)s2)cc(OC)c1`, for which the activation was 59.3% (active). `COc1ccc(NC(C(=O)Nc2cccc(C(C)=O)c2)c2ccccc2)cc1` (centres undefined): the activation was -0.34% (inactive). For the compound `CC(C)(C)Nc1c(-c2cccs2)nc2ccccn12`, the activation is -0.46% (inactive). As for `N#Cc1cccc(CSc2ncnc(N)n2)c1`, the figure is -1.54% (inactive). As for `NS(=O)(=O)c1ccc(NC(=O)COC(=O)c2c3c(nc4ccccc24)/C(=C\c2ccc4c(c2)OCO4)CCC3)cc1`, the figure is 0.53% (inactive). Turning to `CC(OC(=O)CN1C(=O)C2CCCCC2C1=O)C(=O)Nc1ncc(Cl)cc1Cl` (centres undefined), the activation is 0.41% (inactive). With `C/C(=N\NC(=O)c1cc2c(s1)CCC(C)C2)c1cccnc1` (centres undefined), the activation was -0.26% (inactive). Turning to `Cc1cccn2c(=O)c3cc(C#N)c(=NC(=O)c4cccnc4)n(CC4CCCO4)c3nc12` (centres undefined), the activation is 56.4% (active).

For `COc1cc(OC)c(-n2c(C)cc(C=O)c2C)cc1Cl`, the activation is 0.85% (inactive). With `CCOC(=O)c1c(NC(C)=O)sc2c(O)c(Br)ccc12`, the activation was 1.34% (inactive). For the compound `COc1ccc(C(=O)NC(=S)NC2CCCCC2)cc1`, the activation is 1.07% (inactive). In the case of `CCC(=O)N1CCc2cc(Br)c(S(=O)(=O)NCCN3CCCCC3CC)cc21` (centres undefined), the activation was -1.55% (inactive). As for `COc1ccc2c(c1)OC(O)(C(F)(F)C(F)F)CC2=O` (centres undefined), the figure is 66.2% (active); as for `O=S1(=O)C=C(SCCN2CCCC2)c2ccccc21`, 0.69% (inactive); as for `OC(COCCC12CC3CC(CC(C3)C1)C2)CN1CCCCC1` (centres undefined), 0.79% (inactive). As to `CN1C(=O)c2cccc3c(N)ccc(c23)C1=O`, the activation is 222% (active).
